AMA1-RON2 inh: disrupts binding of P. falciparum AMA1 to RON2; AlphaScreen AMA1-biotinylated RON2 peptide binding; Potency, µM (series often up to 58.2 µM), without a hit: top-dose activity change, negative = inhibition, most hits filed as inhibitors; hit rate 0.2% among 360,000; AID 720542;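 further: 0% = vehicle wells and -100% = peptide control; nearly all actives have a fitted effect of over 45% in size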
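AMA1 (3D7) with his tag at 25 nM final met compounds first, then biotinylated RON2 peptide at 25 nM; detection used donor plus acceptor beads, 10 µg/mL apiece, read by AlphaScreen after 30 min at room temperature.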
NS1 inh: blocks influenza NS1 protein function. Potency, µM (series often up to 46.1 µM), without a hit: at the top dose activity, positive = more growth. hit rate 0.4% among 270,000. AID 2326; calls by dose curve; further: actives are rising curves; nearly all actives have a fitted effect of over 50% in size
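Compounds were scored for reversing the slow growth caused by influenza A NS1 in S. cerevisiae, measured by optical density at 600 nm. Assay medium contained 2% galactose at pH 6.0; NS1-free yeast of the same strain were the positive control.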
Pf growth 48h: inhibits P. falciparum growth in the first generation, 48 h | P. falciparum luciferase growth in erythrocytes, 48 h | Potency, µM (series often up to 28.7 µM), for the others: at the top dose activity change, negative = inhibition, usual class: inhibitors | hit rate 5.9% among 310,000; further: on the % scale 0 is the no-effect control and ±100 the full control effect
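A one-generation exposure of luciferase-tagged malaria parasites in RPMI 1640/Albumax erythrocyte culture, 37 C and 5% CO2. Inhibition is inferred from decreased luminescence after adding detection reagent.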
SARS PLP yeast: inhibitors of SARS-CoV papain-like protease in yeast. hit rate 0.19% among 330,000. S. cerevisiae expressing SARS-CoV PLpro, growth rescue. Potency, µM (titrated, usually from 32.9 µM), for inactives: at the highest dose activity, positive = growth rescue, actives largely listed as activators. AID 485353; calls by dose curve; further: 0% is about no effect; nearly all actives have a fitted effect of over 55% in size
HCV inh: inhibitors of hepatitis C virus infection. Potency, µM (doses to about 41.8 µM), without a hit: top-dose activity change, negative = inhibition, usual class: inhibitors. hit rate 3.4% among 340,000. Huh7.5.1 HCVcc-Cre infection, luciferase reporter, 44 h; further: on the % scale 0 is the no-effect control and ±100 the full control effect
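Cells (1,000/well) were plated 4 h before compound, then infected with HCVcc-Cre virus (~0.5 moi). After 44 h further culture, infection was read as luciferase luminescence following a 15 min substrate incubation at room temperature.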
Pf growth 96h: inhibits malaria parasite growth, 96 h; AID 504834; hit rate 6.9% among 320,000; P. falciparum luciferase reporter growth, 96 h; Potency, µM (doses to about 28.7 µM), inactives show at the top dose activity change, negative = inhibition, usual class: inhibitors; further: on the % scale 0 is the no-effect control and ±100 the full control effect
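Parasite growth measured via integrated firefly luciferase reporter in P. falciparum. Infected erythrocytes at 2% hematocrit, 0.05% parasitemia final were treated 96 hours at 37 C under 5% CO2, and luminescence was read.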
The depositor's hits bear a star; u = inconclusive; x = no result given; [ ] = dose if it differs, or a comment. Sampled rows, rich in hits. Any-hit rate of the full collection: about 12%. Unless noted, the call rests on the fitted dose curve; in most records, active means well fitted curve in the direction sought with a large enough effect; inconclusive means small, poorly fitted or top-dose-only effect, or another doubt; inactive means no such curve, though single readings can be large; an effect the other way counts as inactive or inconclusive. Potency means the concentration at half of the fitted maximal effect.

SMILES	AMA1-RON2 inh	NS1 inh	Pf growth 48h	SARS PLP yeast	HCV inh	Pf growth 96h
CCOc1ccc(C(=O)Nc2cccc(-c3ccc(N4CCOCC4)nn3)c2)cc1OCC	11%	x	-14%	0%	u	u
O=C(Cc1n[nH]c(=O)c2ccccc12)OCC(=O)c1ccc(OC(F)F)cc1OC(F)F	2%	x	0%	-6%	-27%	0%
C/C(=N\N=C(/N)c1nonc1N)c1ccc2c(c1)OCO2	10%	-1%	297%	0%	u	167%
CC(=O)Cn1nnc2sc3c(c2c1=O)CCC(C(C)(C)C)C3 (stereo not given)	1%	x	240%	-2%	u	-12%
CC(C)c1ccccc1-n1c(SCc2cc(=O)oc3ccc4ccccc4c23)nnc1-c1cccnc1	-21%	u	13µM*	-7%	u	8.3µM*
COc1ccc(C(=O)Nc2cc(S(=O)(=O)N3CCCCC3)ccc2C)cc1	-11%	x	x	x	x	x
Cc1ccc(/C=C/C(=O)C2C(=O)c3ccccc3C2=O)cc1	7%	-26%	1.7µM*	-21%	u	u
CCCCC[n+]1ccn(C2=C([O-])c3ccccc3C(=O)/C2=N\S(=O)(=O)c2ccccc2)c1	-15%	11%	2.9µM*	0%	u	5.9µM*
COc1ccccc1N1CCN(/N=C/C=C/c2ccccc2[N+](=O)[O-])CC1	5.6µM*	5%	-1%	0%	u	2%
Cc1ccc(S(=O)(=O)N2CCCCC2)cc1C(=O)Nc1ccc(S(=O)(=O)Nc2ncccn2)cc1	-26%	-4%	-21%	-1%	17%	0%
CCCOc1cccc(C(=O)N/N=C/c2coc3ccccc3c2=O)c1	138%	-6%	22%	u	8%	13µM*
CC1=C(C(=O)Nc2ccccc2)C(c2coc3ccccc3c2=O)C2=C(CCCC2=O)N1 (stereo not given)	17%	12%	-14%	18%	49%	-10%
NNC(=O)c1cc(C2CC2)nc2ccc(Br)cc12	34%	6%	-2%	-1%	u	-13%
CC(C)c1ccc(NC(=O)C[n+]2ccn(C3=C([O-])c4ccccc4C3=O)c2)cc1	-6%	1%	0%	1%	20%	-24%
CCOc1ccccc1NC(=O)Cn1c(-c2ccc(Cl)cc2)noc1=O	12%	-62%	1.7µM*	5%	u	4.1µM*
CCOC(=O)N1CCC(NC(=O)c2cc3sccc3n2CC)CC1	6%	-1%	15%	-2%	21%	5.2µM*
O=C(CSC1=NS(=O)(=O)c2cc(F)ccc2N1)NCc1ccccc1Cl	7%	x	3%	2%	5%	13%
CCCCC1=CC2=C(c3ccco3)C(=O)C(C)(OC(=O)c3ccc(OC)cc3)C(=O)C2=CN1Cc1ccc(OC)cc1 (stereo not given)	x	-5%	u	-1%	x	u
OCc1ccc2c(c1)c(-c1ccc3c(c1)OCCO3)c(-c1ccccc1)n2-c1ccccc1	u	x	u	-5%	u	4.7µM*
COc1ccc(Cn2c(=O)n(Cc3ccco3)c(=N)c3c4c(sc32)COC(C)(C)C4)cc1	-17%	-56%	5.9µM*	-7%	13µM*	13µM*
CN(Cc1nc(-c2ccc(Cl)cc2)no1)C(=O)c1ccc2c(c1)OCO2	7%	x	5%	-16%	14%	-17%
COc1ccc(/C=C/C(=O)NCC(=O)N/N=C(/C)c2ccc(Cl)cc2)cc1	10%	-9%	31%	-2%	-6%	24%
Cc1ccn2cc(-c3cccc(NS(C)(=O)=O)c3)nc2c1	8%	2%	142%	1%	-22%	38%
CCCNc1ncnc2c1cnn2C1CCCCO1 (stereo not given)	-10%	x	x	x	-2%	x
CSc1ccc(/C=N/n2nnnc2N)cc1	-3%	1%	70%	-1%	14%	2%
SMILES	AMA1-RON2 inh	NS1 inh	Pf growth 48h	SARS PLP yeast	HCV inh	Pf growth 96h
CCCCn1c(SCc2nnc(-c3ccccc3)o2)nc2c1c(=O)n(C)c(=O)n2C	-3%	-8%	u	-3%	x	-6%
Cn1c(=O)c2c(nc(SC3C(=O)CC(C)(C)CC3=O)n2C)n(C)c1=O	0%	6%	24%	3%	5%	12µM*
COc1ccc(Nc2nc(NN)nc(Nc3ccc(OC)cc3)n2)cc1	20%	-6%	9.3µM*	-7%	u	3.3µM*
C[C@@H]1CN(S(=O)C(C)(C)C)[C@H](CCO)/C1=C\CCO (stereo not given in full)	1%	x	x	x	5%[8.37 µM]	x
CCOc1ccc(CN2CCN(Cc3nc4c(s3)CCCC4)CC2CCO)cc1 (stereo not given)	-3%	1%	u	0%	6%	45%
CCN1CCN(C2=C(NS(=O)(=O)c3ccc(NC(C)=O)cc3)C(=O)c3ccccc3C2=O)CC1	-14%	-10%	u	-2%	u	10µM*
CCCCN(C)S(=O)(=O)c1cc(Br)cc2c1N(C(=O)C1CC1)CC2	-1%	-85%	4.7µM*	-17%	u	u
Cc1ccc(S(=O)(=O)Nc2ccc(NC(=O)Nc3cccc(C(F)(F)F)c3)cc2)cc1	2%	-5%	13µM*	25%	u	u
Cc1cc(=O)oc2cc(OC(C)C(=O)NC3(C#N)CCCCC3)ccc12 (stereo not given)	-5%	x	8%	-2%	4%	15%
O=C(NCC(=O)N1CCN(S(=O)(=O)c2ccccc2F)CC1)c1ccc(Br)o1	-8%	9%	18%	25%	6%	17%
COc1ccc2nc(NC(=O)C3CCN(S(=O)(=O)c4cccnc4)CC3)sc2c1	0%	6%	x	0%	u	-8%
O=C(CSc1ccc2ccccc2c1)NC1CCCc2ccccc21 (stereo not given)	5%	-8%	1%	10%	-1%	-23%
CC1CN(S(=O)(=O)c2cccc(C(=O)Nc3ccccc3N3CCOCC3)c2)CC(C)O1 (stereo not given)	0%	x	13µM*	0%	u	u
N=c1ccn(CC(=O)c2ccc(-c3ccccc3)cc2)cc1	-21%	-5%	0.83µM*	-2%	0.89µM*	u
O=C(Nc1nc(-c2ccc(S(=O)(=O)N3CCCC3)cc2)cs1)c1ccco1	-13%	-38%	u	5%	u	27%
O=C(Nc1ccccc1N1CCCCC1)c1ccc(Cl)c([N+](=O)[O-])c1	u	x	-26%	1%	13µM*	6%
CCN(CC)CCNC(=O)c1ccc(NC(=O)C2CCN(c3ncnc4sc(C)c(C)c34)CC2)cc1	-8%	-14%	u	8%	13µM*	u
CC(C)N(C(=O)CCl)c1ccccc1	4%	x	x	x	10µM*	x
